Data: the supplement of paper PMC11001985
A number with no mark means an inactive call.

Chain of UniProt P06756 (P06756 whole entry): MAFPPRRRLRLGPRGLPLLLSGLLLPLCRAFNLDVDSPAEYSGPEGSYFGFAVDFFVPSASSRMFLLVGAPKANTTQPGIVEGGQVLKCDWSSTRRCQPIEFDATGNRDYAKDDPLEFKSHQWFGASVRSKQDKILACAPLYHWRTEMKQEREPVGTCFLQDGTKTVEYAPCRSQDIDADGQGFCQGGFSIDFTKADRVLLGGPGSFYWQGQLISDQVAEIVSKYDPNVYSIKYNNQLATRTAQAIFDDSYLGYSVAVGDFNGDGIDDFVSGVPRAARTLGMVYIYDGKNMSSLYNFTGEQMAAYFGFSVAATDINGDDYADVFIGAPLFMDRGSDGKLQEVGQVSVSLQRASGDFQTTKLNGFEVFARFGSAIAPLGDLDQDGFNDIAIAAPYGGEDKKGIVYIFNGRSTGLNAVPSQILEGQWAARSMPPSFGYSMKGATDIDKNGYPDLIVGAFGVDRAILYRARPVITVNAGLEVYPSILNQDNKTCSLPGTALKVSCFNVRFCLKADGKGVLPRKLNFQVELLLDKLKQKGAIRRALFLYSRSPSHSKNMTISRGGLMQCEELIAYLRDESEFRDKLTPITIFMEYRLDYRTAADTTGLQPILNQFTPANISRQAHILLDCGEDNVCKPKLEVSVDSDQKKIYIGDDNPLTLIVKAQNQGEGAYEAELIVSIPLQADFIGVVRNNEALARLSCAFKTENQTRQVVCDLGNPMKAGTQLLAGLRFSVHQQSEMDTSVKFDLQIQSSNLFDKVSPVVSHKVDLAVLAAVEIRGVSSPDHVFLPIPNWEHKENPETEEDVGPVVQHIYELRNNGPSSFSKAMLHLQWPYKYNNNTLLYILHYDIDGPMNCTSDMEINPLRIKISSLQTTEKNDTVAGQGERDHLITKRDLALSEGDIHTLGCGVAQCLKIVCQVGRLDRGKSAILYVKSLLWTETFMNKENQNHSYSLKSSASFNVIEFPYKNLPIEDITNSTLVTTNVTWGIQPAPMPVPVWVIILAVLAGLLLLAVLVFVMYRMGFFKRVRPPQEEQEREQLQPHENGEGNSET
Chain of UniProt Q13813 (Q13813 whole entry): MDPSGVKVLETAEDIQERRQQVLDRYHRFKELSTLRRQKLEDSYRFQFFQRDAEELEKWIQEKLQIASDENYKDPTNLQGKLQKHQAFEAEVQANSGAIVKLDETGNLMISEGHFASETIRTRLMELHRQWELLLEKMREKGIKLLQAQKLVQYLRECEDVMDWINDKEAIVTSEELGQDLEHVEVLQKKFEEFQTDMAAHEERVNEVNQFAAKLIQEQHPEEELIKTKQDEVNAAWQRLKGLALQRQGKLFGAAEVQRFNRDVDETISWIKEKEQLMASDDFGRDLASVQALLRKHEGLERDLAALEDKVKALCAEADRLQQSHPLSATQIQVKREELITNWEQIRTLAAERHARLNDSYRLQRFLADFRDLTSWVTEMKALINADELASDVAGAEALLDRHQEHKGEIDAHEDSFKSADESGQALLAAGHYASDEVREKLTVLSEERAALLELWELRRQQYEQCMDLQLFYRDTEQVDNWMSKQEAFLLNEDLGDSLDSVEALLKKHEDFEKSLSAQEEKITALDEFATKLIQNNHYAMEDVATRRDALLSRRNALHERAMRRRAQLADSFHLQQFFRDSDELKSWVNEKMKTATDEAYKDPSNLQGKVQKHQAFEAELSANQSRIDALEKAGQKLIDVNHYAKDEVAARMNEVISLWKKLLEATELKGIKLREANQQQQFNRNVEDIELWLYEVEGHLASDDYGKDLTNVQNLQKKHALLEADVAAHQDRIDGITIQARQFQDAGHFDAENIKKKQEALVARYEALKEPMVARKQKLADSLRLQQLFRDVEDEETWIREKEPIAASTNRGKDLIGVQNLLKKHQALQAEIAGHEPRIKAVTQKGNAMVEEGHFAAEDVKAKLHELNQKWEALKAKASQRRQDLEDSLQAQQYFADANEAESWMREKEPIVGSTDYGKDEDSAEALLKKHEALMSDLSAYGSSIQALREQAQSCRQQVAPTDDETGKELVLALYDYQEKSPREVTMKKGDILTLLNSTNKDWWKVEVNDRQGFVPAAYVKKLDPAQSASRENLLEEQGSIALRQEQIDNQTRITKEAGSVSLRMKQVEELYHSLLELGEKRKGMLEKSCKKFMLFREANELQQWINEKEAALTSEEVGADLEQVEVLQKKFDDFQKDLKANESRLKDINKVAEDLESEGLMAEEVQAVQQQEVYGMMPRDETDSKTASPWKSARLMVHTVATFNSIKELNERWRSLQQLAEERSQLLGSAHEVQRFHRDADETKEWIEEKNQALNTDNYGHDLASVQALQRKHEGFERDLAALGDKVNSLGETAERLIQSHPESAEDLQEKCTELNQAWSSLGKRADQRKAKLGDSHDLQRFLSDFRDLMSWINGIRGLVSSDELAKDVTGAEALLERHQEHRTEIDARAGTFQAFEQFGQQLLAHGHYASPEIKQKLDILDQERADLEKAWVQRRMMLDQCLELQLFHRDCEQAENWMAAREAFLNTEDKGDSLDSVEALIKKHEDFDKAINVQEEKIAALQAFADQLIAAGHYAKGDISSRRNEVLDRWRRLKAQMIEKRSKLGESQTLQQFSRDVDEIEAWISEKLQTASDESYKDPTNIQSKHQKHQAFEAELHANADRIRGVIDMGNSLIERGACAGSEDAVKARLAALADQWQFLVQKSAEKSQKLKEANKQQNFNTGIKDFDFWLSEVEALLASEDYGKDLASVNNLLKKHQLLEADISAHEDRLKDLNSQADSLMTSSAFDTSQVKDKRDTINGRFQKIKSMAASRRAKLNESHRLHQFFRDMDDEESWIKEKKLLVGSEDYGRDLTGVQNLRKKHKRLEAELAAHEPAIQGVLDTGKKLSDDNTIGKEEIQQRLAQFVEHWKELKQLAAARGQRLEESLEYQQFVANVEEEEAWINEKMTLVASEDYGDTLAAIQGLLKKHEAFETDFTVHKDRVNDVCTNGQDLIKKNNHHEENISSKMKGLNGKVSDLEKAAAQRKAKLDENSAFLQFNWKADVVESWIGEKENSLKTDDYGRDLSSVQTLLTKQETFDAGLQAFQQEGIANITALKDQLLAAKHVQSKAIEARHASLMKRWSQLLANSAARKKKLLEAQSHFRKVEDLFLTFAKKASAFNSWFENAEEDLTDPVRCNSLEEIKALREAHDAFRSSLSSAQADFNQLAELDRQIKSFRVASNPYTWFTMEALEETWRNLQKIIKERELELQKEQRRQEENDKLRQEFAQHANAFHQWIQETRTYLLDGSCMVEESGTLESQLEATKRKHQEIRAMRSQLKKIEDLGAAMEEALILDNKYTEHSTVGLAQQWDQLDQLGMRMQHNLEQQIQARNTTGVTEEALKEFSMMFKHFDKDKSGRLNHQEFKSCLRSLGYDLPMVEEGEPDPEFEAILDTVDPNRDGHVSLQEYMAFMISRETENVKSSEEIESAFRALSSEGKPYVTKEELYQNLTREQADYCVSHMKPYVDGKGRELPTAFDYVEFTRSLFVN
Chain of UniProt P29401 (P29401 whole entry): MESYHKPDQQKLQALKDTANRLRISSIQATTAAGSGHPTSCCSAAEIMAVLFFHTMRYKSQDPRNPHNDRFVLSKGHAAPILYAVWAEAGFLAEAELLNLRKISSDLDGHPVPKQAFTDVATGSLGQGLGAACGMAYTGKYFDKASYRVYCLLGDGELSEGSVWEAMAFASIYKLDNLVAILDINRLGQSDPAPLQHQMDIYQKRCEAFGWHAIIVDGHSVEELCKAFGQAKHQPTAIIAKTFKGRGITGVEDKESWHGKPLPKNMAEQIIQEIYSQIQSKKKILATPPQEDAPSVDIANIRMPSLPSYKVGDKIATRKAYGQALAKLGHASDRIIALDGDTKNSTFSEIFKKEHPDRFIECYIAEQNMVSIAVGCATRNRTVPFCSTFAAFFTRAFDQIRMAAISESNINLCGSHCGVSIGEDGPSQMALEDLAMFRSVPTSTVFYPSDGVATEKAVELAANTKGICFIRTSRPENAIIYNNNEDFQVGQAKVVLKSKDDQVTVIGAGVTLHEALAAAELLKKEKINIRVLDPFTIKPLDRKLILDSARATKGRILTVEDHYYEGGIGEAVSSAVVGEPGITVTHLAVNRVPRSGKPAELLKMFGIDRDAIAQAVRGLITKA
Chain of UniProt Q01974 (Q01974 whole entry): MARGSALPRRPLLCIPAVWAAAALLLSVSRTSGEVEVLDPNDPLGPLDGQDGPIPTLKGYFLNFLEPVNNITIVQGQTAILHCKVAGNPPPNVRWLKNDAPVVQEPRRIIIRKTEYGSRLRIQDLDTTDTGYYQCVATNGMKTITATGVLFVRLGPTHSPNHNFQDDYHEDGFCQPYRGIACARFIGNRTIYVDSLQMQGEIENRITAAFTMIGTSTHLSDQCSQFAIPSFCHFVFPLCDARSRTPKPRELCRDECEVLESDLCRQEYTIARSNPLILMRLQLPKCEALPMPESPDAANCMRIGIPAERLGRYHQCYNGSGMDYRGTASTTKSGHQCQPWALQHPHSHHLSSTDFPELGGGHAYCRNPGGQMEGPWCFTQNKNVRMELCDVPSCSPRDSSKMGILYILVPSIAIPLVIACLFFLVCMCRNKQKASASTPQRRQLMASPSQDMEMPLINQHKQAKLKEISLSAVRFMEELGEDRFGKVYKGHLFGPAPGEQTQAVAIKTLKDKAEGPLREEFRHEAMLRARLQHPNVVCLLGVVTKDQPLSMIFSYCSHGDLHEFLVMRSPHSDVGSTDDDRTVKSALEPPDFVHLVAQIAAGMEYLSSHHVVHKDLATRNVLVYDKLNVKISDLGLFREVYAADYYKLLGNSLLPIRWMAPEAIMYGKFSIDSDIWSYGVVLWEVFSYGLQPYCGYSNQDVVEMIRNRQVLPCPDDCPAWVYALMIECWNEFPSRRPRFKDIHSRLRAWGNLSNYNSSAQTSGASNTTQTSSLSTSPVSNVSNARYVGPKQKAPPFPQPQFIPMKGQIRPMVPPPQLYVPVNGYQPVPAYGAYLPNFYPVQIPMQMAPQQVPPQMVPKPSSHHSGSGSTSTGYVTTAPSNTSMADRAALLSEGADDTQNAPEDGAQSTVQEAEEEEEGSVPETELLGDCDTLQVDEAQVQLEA

These targets were tested with C#CCNC(=O)CCSSCCC(=O)NCCc1ccc(C=O)c(C=O)c1 (assay: lysine labeling ratio R10:1 (500 µM / 50 µM probe), SILAC-ABPP in living cells; higher = lower intrinsic lysine reactivity toward the probe, active = 2 or less). Settings: HeLa; probe concentrations 500 vs 50 µM.
Summary of the method: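 In PBS at room temperature, living HeLa cells grown with SILAC light or heavy labels were treated with 50 µM or 500 µM of an alkyne-tagged, disulfide-linked lysine probe, with label swaps in both directions. Analysis was by LC-MS/MS on a TIMS-TOF Pro after click to biotin-azide, neutravidin capture and DTT release. For each lysine, R is the median across forward and reverse replicates of the filtered median high-probe/low-probe MS1 peptide ratio, capped at 20.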
In the case of “CD63 (lysine site: K110) (UniProt P08962)”, the “lysine labeling ratio R10:1” value was 5.07.
In the case of UniProt P35908 (lysine site: K580), the “lysine labeling ratio R10:1” value was 5.72.
For “SHMT2 (lysine site: K181) (UniProt P34897)”, the “lysine labeling ratio R10:1” value was 1.17 (active).
“NEGR1 (lysine site: K84) (UniProt Q7Z3B1)” was tested, and the “lysine labeling ratio R10:1” value was 1.36 (active).
“TKT (lysine site: K314) (UniProt P29401)” was tested, and the “lysine labeling ratio R10:1” value was 5.08.
With “CLTC (lysine site: K1612) (UniProt Q00610)” the “lysine labeling ratio R10:1” value was 4.67.
“INSR (lysine site: K476) (UniProt P06213)” was tested, and the “lysine labeling ratio R10:1” value was 1.75 (active).
With UniProt Q6NZI2 (lysine site: K137) the “lysine labeling ratio R10:1” value was 3.08.
“PLOD2 (lysine site: K486) (UniProt O00469)” was tested, and the “lysine labeling ratio R10:1” value was 2.27.
UniProt P08240 (lysine site: K220) was tested, and the “lysine labeling ratio R10:1” value was 2.1.
For “ITGAV (lysine site: K165) (UniProt P06756)”, the “lysine labeling ratio R10:1” value was 10.3.
“CLTA (lysine site: K242) (UniProt P09496)” was tested, and the “lysine labeling ratio R10:1” value was 5.68.
With “MARS (lysine site: K729) (UniProt P56192)” the “lysine labeling ratio R10:1” value was 1.58 (active).
With “ITGAV (lysine site: K360) (UniProt P06756)” the “lysine labeling ratio R10:1” value was 1.23 (active).
For “WNT5A (lysine site: K348) (UniProt P41221)”, the “lysine labeling ratio R10:1” value was 1.98 (active).
In the case of “JPT2 (lysine site: K67) (UniProt Q9H910)”, the “lysine labeling ratio R10:1” value was 4.42.
With “GAPDH (lysine site: K117) (UniProt P04406)” the “lysine labeling ratio R10:1” value was 3.17.
“SPTAN1 (lysine site: K2205) (UniProt Q13813)” was tested, and the “lysine labeling ratio R10:1” value was 6.67.
With “UGDH (lysine site: K173) (UniProt O60701)” the “lysine labeling ratio R10:1” value was 1.43 (active).
For “SPTAN1 (lysine site: K2184) (UniProt Q13813)”, the “lysine labeling ratio R10:1” value was 5.14.
“TM9SF2 (lysine site: K328) (UniProt Q99805)” was tested, and the “lysine labeling ratio R10:1” value was 0.928 (active).
In the case of “HSP90B1 (lysine site: K630) (UniProt P14625)”, the “lysine labeling ratio R10:1” value was 2.66.
With “IGSF3 (lysine site: K373) (UniProt O75054)” the “lysine labeling ratio R10:1” value was 3.12.
In the case of “P4HB (lysine site: K114) (UniProt P07237)”, the “lysine labeling ratio R10:1” value was 6.39.
In the case of UniProt Q8WXI7 (lysine site: K12623), the “lysine labeling ratio R10:1” value was 3.22.
With “ROR2 (lysine site: K97) (UniProt Q01974)” the “lysine labeling ratio R10:1” value was 6.68.
For “ANTXR1 (lysine site: K94) (UniProt Q9H6X2)”, the “lysine labeling ratio R10:1” value was 2.11.
With UniProt P55285 (lysine site: K121) the “lysine labeling ratio R10:1” value was 4.12.
For UniProt Q15149 (lysine site: K1921), the “lysine labeling ratio R10:1” value was 1.36 (active).
In the case of “TKT (lysine site: K543) (UniProt P29401)”, the “lysine labeling ratio R10:1” value was 9.07.
For “PSMD2 (lysine site: K551) (UniProt Q13200)”, the “lysine labeling ratio R10:1” value was 2.34.
With “EEF1G (lysine site: K241) (UniProt P26641)” the “lysine labeling ratio R10:1” value was 1.4 (active).
In the case of UniProt Q15149 (lysine site: K597), the “lysine labeling ratio R10:1” value was 3.48.
With “ITGA6 (lysine site: K144) (UniProt P23229)” the “lysine labeling ratio R10:1” value was 4.01.
With “SERPINH1 (lysine site: K160) (UniProt P50454)” the “lysine labeling ratio R10:1” value was 2.81.
With UniProt Q8WXI7 (lysine site: K13072) the “lysine labeling ratio R10:1” value was 11.1.
In the case of UniProt P59998 (lysine site: K44), the “lysine labeling ratio R10:1” value was 7.73.
For “CDCP1 (lysine site: K369) (UniProt Q9H5V8)”, the “lysine labeling ratio R10:1” value was 2.97.
In the case of “HSPD1 (lysine site: K133) (UniProt P10809)”, the “lysine labeling ratio R10:1” value was 3.96.
For “EZR (lysine site: K523) (UniProt P15311)”, the “lysine labeling ratio R10:1” value was 1.87 (active).
